From PubChem BioAssay AID588591 (National Center for Advancing Translational Sciences (NCATS), 2011) come the findings set out here.

Molecules are shown by their SMILES. Among all 390,000 compounds or so, about 4,700 (1.2%) were called active. Inconclusive results (about 4%) are left out. Calls follow the shape of the dose curve; as a rule, active = well fitted inhibition curve with a large enough effect; inconclusive = small, poorly fitted or top-dose-only effect, or another doubt; inactive = no such curve, though single readings can be large or run the other way. What follows is part of a selection rich in actives, with near analogues and random picks from the rest. Entries that show only a call come without a potency.
Potency is read from the fitted curve at half-maximal effect.

DNA polymerase eta (Homo sapiens), sequence (Q9Y253 whole entry, looked up): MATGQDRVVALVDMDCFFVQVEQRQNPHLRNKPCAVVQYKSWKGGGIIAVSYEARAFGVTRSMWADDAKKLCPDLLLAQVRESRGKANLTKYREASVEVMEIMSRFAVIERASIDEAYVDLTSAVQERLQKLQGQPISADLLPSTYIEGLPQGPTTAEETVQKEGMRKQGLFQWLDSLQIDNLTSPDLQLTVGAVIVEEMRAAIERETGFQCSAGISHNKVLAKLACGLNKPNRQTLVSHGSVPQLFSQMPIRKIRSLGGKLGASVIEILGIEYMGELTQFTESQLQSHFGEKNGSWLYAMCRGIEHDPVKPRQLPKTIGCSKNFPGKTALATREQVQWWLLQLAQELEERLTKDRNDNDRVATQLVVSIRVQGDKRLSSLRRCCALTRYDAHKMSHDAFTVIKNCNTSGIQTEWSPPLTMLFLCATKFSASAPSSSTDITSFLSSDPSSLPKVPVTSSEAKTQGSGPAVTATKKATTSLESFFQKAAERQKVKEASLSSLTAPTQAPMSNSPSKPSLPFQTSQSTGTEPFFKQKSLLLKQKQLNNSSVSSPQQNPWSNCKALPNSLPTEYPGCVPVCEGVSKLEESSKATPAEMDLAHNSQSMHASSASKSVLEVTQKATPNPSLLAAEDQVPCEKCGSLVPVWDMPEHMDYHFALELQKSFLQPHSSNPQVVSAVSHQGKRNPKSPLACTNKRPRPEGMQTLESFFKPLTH

The assay addresses DNA polymerase eta (Homo sapiens) (UniProt Q9Y253). Briefly: qHTS for Inhibitors of Polymerase Eta. The conditions noted are these: recombinant Pol eta, fluorescent DNA replication assay; series mostly up to 114 µM. An excerpt: The Y-family of DNA polymerases, such as Pol eta, are specifically involved in DNA repair. Pol eta copies undamaged DNA with a lower fidelity than other DNA-directed polymerases. However, it accurately replicates UV-damaged DNA; when thymine dimers are present, this polymerase inserts the complementary nucleotides in the newly synthesized DNA, thereby bypassing the lesion and suppressing the mutagenic effect of UV-induced DNA damage. […] Thus, while pol eta's (and most likely iota's) normal function is to protect humans against the deleterious consequences of DNA damage, under certain conditions they can have deleterious effects on human health. As a consequence, we propose to utilize a high throughput replication assay to identify small molecule inhibitors of pol eta. In a collaboration between the National Institute of Child Health & Human Development (NICHD) and NIH Chemical Genomics Center, a high-throughput, fluorescent screen was developed to screen the NIH Molecular Libraries Small Molecule Repository (MLSMR). This screen is used to identify inhibitors of pol eta. NIH Chemical Genomics Center [NCGC] NIH Molecular Libraries Probe Centers Network [MLPCN] MLPCN Grant: MH090825 Assay Submitter (PI): Roger Woodgate, NICHD)
Three microliters of reagents (buffer in column 3 and 4 as negative control and 10 nM Pol eta in columns 1, 2, and 5-48) were dispensed into a 1,536-well black solid-bottomed plate. Compounds (23 nL) were transferred via Kalypsys pin tool equipped with 1536-pin array. The plates were then incubated for 15 min at room temperature, and 1 µL substrate (50 nM final concentration) was added to start the reaction and kinetically read twice at 0 min and 10 min on the Viewlux reader
Turning to `O=C(CSc1nc2ccccc2c(=O)[nH]1)Nc1nc(-c2ccc(Br)cc2)cs1`, the Potency is 5.01 µM (active). In the case of `NC1=NC(c2cc(F)cc(F)c2)n2c(nc3ccccc32)N1` (stereo not given) it was “inactive”.

As for `CCC(C)OC(=O)C(C)Oc1ccc(-c2ccccc2)cc1` (stereo not given), the Potency entry was “inactive”. Consider `Cc1ccccc1NC(=O)Cn1c(=O)n(CCc2ccccc2)c(=O)c2ccccc21`, for which the Potency result is “inactive”.

`CN(Cc1ccccc1)S(=O)(=O)c1ccc(F)c(C(=O)Nc2cccc(Cl)c2Cl)c1`: the Potency result was “inactive”. In the case of `CCNC(=O)c1sccc1-n1cccc1` it was “inactive”; in that of `CC(=O)Nc1ccc(C(=O)OCC(=O)Nc2ccc([N+](=O)[O-])cc2C(F)(F)F)cc1`, “inactive”; in that of `O=C(Nc1nnc(S(=O)(=O)N2CCCCCC2)s1)c1cccc(Br)c1`, “inactive”. In the case of `CCC1(C)CC(=O)NC1=O` (stereo not given) it was “inactive”.

As for `Cc1ccc(Oc2c(C(F)(F)F)oc3c(CN4CCCCC4)c(O)ccc3c2=O)cc1`, the Potency result is “inactive”. In the case of `Nc1ccc2[nH]c(=S)sc2c1` it was 22.4 µM (active); in that of `Cc1cc2nc(-c3ccc(NC(=O)c4cc5ccccc5o4)cc3)oc2cc1C`, “inactive”. For `CC(NC(=O)c1cc2c(=O)n3ccccc3nc2n(C(C)C)c1=N)c1ccccc1` (stereo not given), the Potency entry is “inactive”. As to `O=C(Nc1ccc(F)cc1F)c1ccc2c(=O)n3c(nc2c1)CCCCC3`, the Potency result was “inactive”. With `CCOc1ccc(N(CC)S(=O)(=O)N2CCCC(C(=O)Nc3ccc(C(C)=O)cc3)C2)cc1` (stereo not given), the Potency result was “inactive”. On to `CC(=O)Nc1cc(C(=O)NCc2ccc(F)cc2)ccc1Sc1ccc(F)cc1`, for which the Potency entry was “inactive”.

Regarding `O=C(COC(=O)c1ccccc1O)NCc1ccco1`, the Potency was 79.4 µM (active). In the case of `Cc1oc(-c2ccccc2)nc1Cn1c(SCc2cccc(C(F)(F)F)c2)nc2cccnc21` it was “inactive”. In the case of `CCOC(=O)c1ccc(NC(=O)Cn2c(=O)cc(C)c3c(C)nn(-c4cccc(F)c4)c32)cc1` it was “inactive”; in that of `O=C(CCc1ccccc1)NCCc1cccs1`, “inactive”; in that of `COc1ccccc1OCC(=O)Nc1nnc2n1CCS2`, “inactive”. `Cc1cc(-c2ccccc2)n2nc(-c3ccccc3)cc2n1`: the Potency result is “inactive”. With `CCOC(=O)C1Nc2ccc(C(F)(F)F)cc2C2C=CCC12` (stereo not given), the Potency was 79.4 µM (active).

Consider `COc1ccc(C(=O)Nc2cccc(C(=O)OCc3cc(=O)n4c5c(sc4n3)CCCC5)c2)cc1`, for which the Potency entry was “inactive”. Turning to `COC(=O)c1ccccc1NC(=O)C(Cc1ccccc1)N1Cc2ccccc2C1=O` (stereo not given), the Potency entry is “inactive”. For the compound `COC1=C/C(=C/c2c(N)n3nc(CC(=O)N4CCOCC4)sc3nc2=O)C=CC1=O`, the Potency was 44.7 µM (active). Regarding `CC(C)(CNC(=O)c1ccc(Cl)c(S(=O)(=O)N2CCc3ccccc3C2)c1)N1CCOCC1`, the Potency result is “inactive”.

For `CCCCOc1ccc(C(=O)Nc2cccc(-c3nc4ccccc4o3)c2C)cc1`, the Potency result is “inactive”. For `Cc1ccc(N=C2NC(=O)/C(=C/C=C/c3ccco3)S2)cc1C`, the Potency is 8.91 µM (active). For `Cc1ccc(Cc2cnc(N)s2)o1`, the Potency is 79.4 µM (active). In the case of `CCCn1c2ccccc2c2cnn(CC(=O)NCC3CCN(Cc4ccc(C)cc4)CC3)c(=O)c21` it was “inactive”; in that of `COc1ccc(N2CCN(Cc3nc4c(c(=O)[nH]c(=O)n4C)n3Cc3ccc(Cl)cc3)CC2)cc1`, “inactive”. For `CCOC(=O)Cc1csc(NC(=O)COc2ccc3c(C)cc(=O)oc3c2)n1`, the Potency is 31.6 µM (active).

Take `N#Cc1ccccc1CN1C(=O)S/C(=C/c2cccn2-c2cccc(C(=O)O)c2)C1=O`: the Potency is 3.16 µM (active). In the case of `O=[N+]([O-])c1cc(Cl)cc(/C=N/NC(=S)Nc2cc(S(=O)(=O)N3CCOCC3)ccc2Cl)c1O` it was 50.1 µM (active). As to `Cc1cc(C)c2oc(C(=O)Nc3ccc(S(=O)(=O)N(C)c4ccccc4)cc3)cc(=O)c2c1`, the Potency result is “inactive”. In the case of `CCCCC12CN3CC(C)(CN(C1)C3c1ccc(O)c(OC)c1)C2=O` (stereo not given) it was “inactive”; in that of `COc1ccc(OC)c(NC(=O)CN2CCCN(Cc3cc(C)ccc3C)S2(=O)=O)c1`, “inactive”; in that of `O=C(O)C1=C(C(=O)O)C2CCC1C2`, 17.8 µM (active). In the case of `O=C(CCc1cn(Cc2ccc(F)cc2)c2ccccc12)NC1CCCCC1` it was “inactive”; in that of `Cc1ccc(CNC(=O)CCc2c(C)nc3nc(CNC(=O)OC(C)(C)C)nn3c2C)cc1`, “inactive”; in that of `Cc1ccc(N2CC(c3nnc(Cc4ccccc4Cl)o3)CC2=O)cc1` (stereo not given), “inactive”. `COc1cccc(NC(=O)c2ccc3nc(CCc4ccccc4)oc3c2)c1`: the Potency entry is “inactive”. In the case of `CCOc1ccccc1C(=O)Nc1ccc(S(=O)(=O)N2CCCCC2c2cccnc2)cc1` (stereo not given) it was “inactive”. In the case of `COc1cc(NC(=O)CCn2nc(C)cc2C)cc(OC)c1OC` it was “inactive”. With `O=C(CC(c1cccs1)N1Cc2ccccc2C1=O)Nc1ccc(F)cc1F` (stereo not given), the Potency result was “inactive”. In the case of `CCc1ccc(S(=O)(=O)c2nnn3c2nc(NCc2ccccc2OC)c2cc(Cl)ccc23)cc1` it was “inactive”; in that of `Cc1ccc(N(Cc2ccccc2O)C(=O)c2ccccc2F)cc1`, “inactive”; in that of `COc1ccc(Cl)cc1S(=O)(=O)Nc1cccc(C(=O)O)c1`, “inactive”. In the case of `CC(C)(C)C(=O)OCc1nc(-c2ccc(O)c(O)c2)cs1` it was 14.1 µM (active); in that of `COCCCn1c(SCC(=O)NC2CCCC2)nnc1-c1ccccc1`, “inactive”; in that of `COc1cc(CCC(=O)OCC(=O)Nc2cccc(S(N)(=O)=O)c2)cc(OC)c1OC`, “inactive”. For `NC(=O)c1c(NC(=O)CSc2nnc(-c3ccco3)n2N)sc2c1CCCC2`, the Potency is 12.6 µM (active).

On to `COc1ccc(-c2c(C)c3ccc(O)c(CN4CCN(C)CC4)c3oc2=O)cc1OC`, for which the Potency entry was “inactive”. Regarding `COc1cc(C)ccc1OCCSc1nc2ccc(NC(=O)c3ccc(C)cc3)cc2s1`, the Potency result was “inactive”. For the compound `COc1ccc(-c2nn(CC(=O)Nc3ccccc3F)c3c2cnc2ccc(F)cc23)cc1`, the Potency result was “inactive”. For the compound `CC1CCN(C(=O)CSc2nnc(-c3ccco3)n2N)CC1`, the Potency result is “inactive”. On to `CCOC(=O)c1ccc(-c2ccc(/C=C(\C#N)C(=O)Nc3ccc(C)cc3)o2)cc1`, for which the Potency result was “inactive”.

`CC(=O)Nc1ccc(NC(=O)c2cc3sccc3n2Cc2ccc(F)cc2)cc1`: the Potency result was “inactive”. In the case of `Cc1cc(C)c2c(c1)c(C)cc1nnc(SCC(=O)NCc3ccco3)n12` it was “inactive”.
